In PubChem BioAssay one finds activation, outcome and potentiation data, which are given here for 14 compounds.

The subject of assay [1] is TRPC4 beta (transient receptor potential cation channel C4), mouse. Put plainly: TRPC4 cation channel opening, retest – cell-based, Fluo4 calcium, HEK293 TRPC4beta/mu-opioid, duplicates, 10 µM, confirmation (AID 2426;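 active means fluorescence ratio normalized to control raised more than 50% in primary screen plus both repeat runs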;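 on activation: percent rise of integrated ratio over buffer wells lacking compound which define 0%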). Conditions: Fluo4 calcium fluorescence, at 10 µM; active compounds read high.
For assay [2], the system named is transient receptor potential cation channel C4 beta (TRPC4), mouse. Kind of assay: TRPC4 cation channel opening, second retest – cell-based, second round, Fluo4, HEK293 TRPC4beta/mu-opioid, 1 µM, confirmation (AID 2461;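 active means primary screen active and over 50% activation in each of two duplicate runs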;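 on activation: 0% = wells without test compound as baseline of integrated fluorescence ratio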). As to conditions: Fluo4 calcium fluorescence, at 1 µM; active compounds read high.
The test system of assay [3] is TRPC4 (transient receptor potential cation channel C4 beta), mouse. Put plainly: potentiation of DAMGO EC20 TRPC4 response – cell-based, second round, Fluo-4, HEK293 TRPC4beta/mu-opioid, 1 µM, confirmation (AID 2554;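 active means primary screen hit whose fluorescence ratio, in both repeats, exceeds the weak agonist control mean by 3 SD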). Conditions: DAMGO EC20, Fluo-4 calcium flux, at 1 µM; active compounds read high.
In assay [4] the test system is TRPC4 beta (transient receptor potential cation channel C4), mouse. Kind of assay: potentiation of DAMGO EC20 TRPC4 response – cell-based, Fluo-4, HEK293 TRPC4beta/mu-opioid, confirmation (AID 2555;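 active means primary screen hit whose calcium fluorescence ratio, in both repeats, exceeds the weak agonist control mean by 3 SD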). As to conditions: DAMGO EC20, Fluo-4 calcium flux, at 10 µM; active compounds read high. (Calcium assays in cells follow changes in intracellular calcium, usually with a dye or a luminescent sensor.)

Assay [5] has as its target Short transient receptor potential channel 4 (Mus musculus) (UniProt Q9QUQ5). Put plainly: blockers of DAMGO-evoked TRPC4 calcium flux – cell-based, Fluo4, HEK293 TRPC4beta/mu-opioid, confirmation (AID 2636;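 active means calcium signal cut by more than 3 SD below the full-agonist control yet still positive, in both repeats and the earlier primary screen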). Conditions: at 10 µM; active compounds read high.
Assay [6] has the same target. Put plainly: blockers of DAMGO-evoked TRPC4 calcium flux – cell-based, second round, Fluo4, HEK293 TRPC4beta/mu-opioid, 1 µM, confirmation (AID 2637;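 active means calcium signal ratio cut to more than 3 SD under the fully stimulated control mean yet still positive, in both repeats and the primary screen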). Conditions: at 1 µM; active compounds read high.
Assay [7] has the same target. Kind of assay: potentiation of DAMGO-evoked TRPC4 calcium signal – cell-based, HEK293 TRPC4/mu-opioid, Fluo-4 calcium, EC20 DAMGO, dose response (AID 434941;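 active means earlier screen potentiator hit that boosts the TRPC4 ion channel at some dose, with a dose response; inactive means no potentiation, no dose response, or not a prior hit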;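 further: calcium entry triggered by an EC20 dose of DAMGO at the co-expressed mu-opioid receptor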).
The target is the same in assay [8]. Put plainly: block of DAMGO-driven TRPC4 calcium entry – cell-based, HEK293 TRPC4/mu-opioid, Fluo-4 calcium, dose response (AID 434942;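 active means primary screen inhibitor hit that blocks the TRPC4 channel at some tested dose, yielding a dose curve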).
The target of assay [9] is Short transient receptor potential channel 6 (Mus musculus) (UniProt Q61143). Kind of assay: TRPC6 blockade by TRPC4 inhibitor hits – cell-based, HEK293, membrane potential dye, duplicate, selectivity assay for TRPC4 inhibitor project, confirmation (AID 434948;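 active means active in primary screen and both duplicates, each dropping signal beyond three positive-control SD with fluorescence still positive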). As to conditions: HEK293 TRPC6, membrane potential dye fluorescence, at 10 µM, stimulated with maximal-effect acetylcholine; active compounds read high.

Assay [10] shares this target. Put plainly: TRPC6 opening by TRPC4 activator hits – cell-based, HEK293, membrane potential dye, duplicate, selectivity assay for TRPC4 activator project, confirmation (AID 434950;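 active means membrane potential signal rise above negative control mean plus 3 SD in both duplicates, also active in the earlier TRPC4 screen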;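 on activation: 0% = buffer only wells and 100% = acetylcholine maximal-effect wells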). As to conditions: HEK293 TRPC6, membrane potential fluorescence, at 10 µM; activation: active compounds read high; outcome: activation.
Assay [11] shares this target. Kind of assay: positive modulators of mouse TRPC6 channel – HEK293 cells, membrane potential dye, duplicate, selectivity assay for TRPC4 potentiator project, confirmation (AID 434952;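 active means compound raising the membrane signal above positive-control mean plus 3 SD in both repeats, and a primary screen hit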). Conditions: HEK293 TRPC6, membrane potential dye fluorescence, at 10 µM, maximal acetylcholine added after compound; active compounds read high.
Assay [12] has as its target Short transient receptor potential channel 4 (Mus musculus) (UniProt Q9QUQ5). Kind of assay: calcium flux activators in TRPC4/5HT1a cells, counter-screen for TRPC4 activator project, cell-based, second counter screen, HEK293 TRPC4/5HT1a, Fluo-4 (AID 434977;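 active means calcium signal rise above buffer-control mean plus 5 SD in both duplicates, and also a hit in the primary screen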;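 on activation: plate controls were assay buffer for no effect and maximal serotonin response for full effect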). Conditions: Fluo-4 calcium flux, at 10 µM; active compounds read high.
A short description of assay [13]: serotonin-gated TRPC4 signal block – cell-based, second counter screen, HEK293 TRPC4/5HT1a, Fluo-4, counter-screen for TRPC4 inhibitor project, confirmation (AID 434978;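 active means primary screen active whose calcium signal fell more than 3 SD beyond the full-serotonin control mean in both duplicate plates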;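 further: serotonin given first at submaximal then at maximal dose after compound preincubation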). As to conditions: Fluo-4 calcium flux, at 10 µM, serotonin added to trigger calcium flux; active compounds read high. In general terms: The purpose of a counterscreen is to sort out artefacts and off-target activity.

Assay [14] has as its system TRPC4 (mouse), co-expressed with 5HT1a in HEK293. Kind of assay: enhancement of serotonin-evoked TRPC4 response – cell-based, second counter screen, HEK293 TRPC4/5HT1a, Fluo-4, counter-screen for TRPC4 potentiator project, confirmation (AID 434979;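 active means signal rise over 3 SD above mean of control wells given weak agonist, in both repeats and first screen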). As to conditions: Fluo-4 calcium flux, at 10 µM, serotonin added at its EC20 dose; active compounds read high.
Assay [15] can be described thus: nonspecific calcium rise without TRPC4 – cell-based, HEK293 mu-opioid receptor line, counter-screen for TRPC4 activator project, confirmation (AID 449723).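 Further: counter screen cells carry the mu-opioid receptor alone and lack TRPC4.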 As to conditions: HEK293 mu-opioid cells, Fluo-4 calcium fluorescence, at 10 µM; active compounds read high.
Assay [16] in a line: nonspecific potentiation of DAMGO calcium response – cell-based, HEK293 mu-opioid receptor line, counter-screen for TRPC4 allosteric potentiator project, confirmation (AID 449724;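 active means calcium signal rise more than 3 SD above the low-dose agonist control mean, in both duplicate plates and the primary screen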;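 further: HEK293 cells carrying mu-opioid receptor only with no TRPC4 channel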). As to conditions: HEK293 mu-opioid receptor cells, Fluo-4 calcium flux, at 10 µM, compound added before EC20 DAMGO stimulus; active compounds read high.

Structures are written as SMILES. For some assays here: Entries with a potency or affinity are not part of this list. Calls of active or inactive are those of the source.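 How the source made its calls, unless noted: active means hit in primary screen, with calcium signal over 5 SD above buffer well mean in both duplicates; inactive means the rest.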

Sequence of Short transient receptor potential channel 6 (Mus musculus) (Q61143 whole entry, looked up): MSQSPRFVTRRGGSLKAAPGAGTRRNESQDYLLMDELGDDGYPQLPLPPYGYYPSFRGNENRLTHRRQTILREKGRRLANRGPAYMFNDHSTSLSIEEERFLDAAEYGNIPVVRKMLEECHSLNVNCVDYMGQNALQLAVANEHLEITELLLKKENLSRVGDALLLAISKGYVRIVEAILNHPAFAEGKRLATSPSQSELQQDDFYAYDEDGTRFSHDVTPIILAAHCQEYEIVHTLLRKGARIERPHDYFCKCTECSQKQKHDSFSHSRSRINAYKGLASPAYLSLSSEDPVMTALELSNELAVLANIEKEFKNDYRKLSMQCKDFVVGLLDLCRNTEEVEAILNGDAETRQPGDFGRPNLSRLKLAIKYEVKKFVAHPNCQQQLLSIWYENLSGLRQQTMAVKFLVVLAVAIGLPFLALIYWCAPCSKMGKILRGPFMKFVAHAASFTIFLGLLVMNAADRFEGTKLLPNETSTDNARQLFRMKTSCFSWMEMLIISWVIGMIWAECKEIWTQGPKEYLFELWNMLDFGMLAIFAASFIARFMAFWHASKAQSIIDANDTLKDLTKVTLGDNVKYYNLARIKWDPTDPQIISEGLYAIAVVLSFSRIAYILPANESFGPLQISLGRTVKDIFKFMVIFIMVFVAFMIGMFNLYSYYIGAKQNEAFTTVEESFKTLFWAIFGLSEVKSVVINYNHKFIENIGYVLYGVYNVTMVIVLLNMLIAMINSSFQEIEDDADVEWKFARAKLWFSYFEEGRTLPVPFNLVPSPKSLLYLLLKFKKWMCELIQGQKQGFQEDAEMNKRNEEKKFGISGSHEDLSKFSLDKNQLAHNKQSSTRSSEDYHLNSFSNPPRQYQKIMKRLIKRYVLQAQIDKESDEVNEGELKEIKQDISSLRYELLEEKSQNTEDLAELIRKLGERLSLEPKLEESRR
Sequence of Short transient receptor potential channel 4 (Mus musculus) (Q9QUQ5 whole entry, looked up): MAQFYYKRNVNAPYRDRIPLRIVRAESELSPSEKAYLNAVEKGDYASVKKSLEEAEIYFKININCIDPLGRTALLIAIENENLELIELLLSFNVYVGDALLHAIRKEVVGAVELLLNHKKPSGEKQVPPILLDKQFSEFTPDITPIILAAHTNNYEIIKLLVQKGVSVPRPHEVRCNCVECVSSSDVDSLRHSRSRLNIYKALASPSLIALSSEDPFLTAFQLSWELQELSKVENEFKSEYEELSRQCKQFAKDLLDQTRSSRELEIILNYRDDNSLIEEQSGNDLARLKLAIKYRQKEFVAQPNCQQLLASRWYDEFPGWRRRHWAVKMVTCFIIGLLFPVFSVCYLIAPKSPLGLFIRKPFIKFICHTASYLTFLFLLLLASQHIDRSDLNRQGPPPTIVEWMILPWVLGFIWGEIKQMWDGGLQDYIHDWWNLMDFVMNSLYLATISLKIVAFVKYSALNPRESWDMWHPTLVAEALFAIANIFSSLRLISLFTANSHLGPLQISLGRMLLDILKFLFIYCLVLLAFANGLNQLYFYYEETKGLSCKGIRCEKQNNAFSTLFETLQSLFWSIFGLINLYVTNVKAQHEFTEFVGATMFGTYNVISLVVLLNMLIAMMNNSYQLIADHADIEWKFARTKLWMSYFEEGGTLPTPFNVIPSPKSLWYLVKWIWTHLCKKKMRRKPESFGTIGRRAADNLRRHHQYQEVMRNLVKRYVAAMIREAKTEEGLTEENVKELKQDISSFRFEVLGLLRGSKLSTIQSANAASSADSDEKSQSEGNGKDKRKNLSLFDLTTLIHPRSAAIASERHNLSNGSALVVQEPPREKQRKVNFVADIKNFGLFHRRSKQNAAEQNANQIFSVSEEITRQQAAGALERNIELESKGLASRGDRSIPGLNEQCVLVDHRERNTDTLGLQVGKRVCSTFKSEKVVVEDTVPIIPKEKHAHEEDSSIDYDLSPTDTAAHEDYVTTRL

Regarding `COc1cccc(C(=O)NC2CCCN(C3Cc4ccccc4C3)C2)c1OC` (centres undefined), the activation in [1] was 132% (active); in assay [10], 57.5% (active); in assay [12] it was 82.8% (active). The result in assay [2], in [3], in [4], in assay [5], in assay [6] and in assay [7] was inactive. Further, the result in assay [8], in [9], in assay [11], in assay [13], in assay [14] and in [15] was inactive. In addition, in assay [16], the result was inactive.
`COc1ccc(C(CNC(=O)CCOc2ccccc2)N(C)C)cc1` (centres undefined): the activation is 145% (active) in assay [1], 77% (active) in assay [2] and 45% (active) in assay [10]. For the same compound, the outcome in assay [3], in assay [4], in assay [5], in assay [6], in assay [7] and in assay [8] was inactive. In addition, the result in [9], in assay [11], in [12], in [13], in assay [14] and in assay [15] was inactive. The result in assay [16] was inactive.
Take `COc1ccc(C(CNC(=O)c2cc(C)on2)N(C)C)cc1` (centres undefined): the activation in assay [1] was 199% (active); in [10] it was 27.5% (active). Further, the outcome in assay [2], in [3], in [4], in assay [5], in assay [6] and in [7] was inactive. Also, the result in assay [8], in [9], in assay [11], in assay [12], in assay [13] and in assay [14] was inactive. Moreover, the outcome in assay [15] and in assay [16] was inactive.
As for `CCOc1ccccc1N(CC(=O)N1CCOCC1)S(=O)(=O)c1ccc(SC)cc1`, the activation in assay [1] was 164% (active); in assay [10], 89% (active); in assay [12] it was 134% (active); in [15], 111% (active). Further, the outcome in [2], in [3], in [4], in assay [5], in [6] and in assay [7] was inactive. Besides, the result in assay [8], in assay [9], in assay [11], in assay [13], in assay [14] and in assay [16] was inactive.
On to `CCN1CCCC1CNS(=O)(=O)c1c(C)cc(C)cc1C` (centres undefined), for which the activation was 95% (active) in assay [1], 61.5% (active) in assay [10] and 20.3% (active) in assay [12]. In addition, the result in assay [2], in [3], in [4], in [5], in [6] and in assay [7] was inactive. The result in [8], in assay [9], in [11], in assay [13], in [14] and in assay [15] was inactive. In addition, the result in assay [16] was inactive.
For `CCN1CCN(c2ccc(S(=O)(=O)N3CCCCC3)cc2NC(=O)c2cccc(Cl)c2)CC1`, the figures for the activation in [1] and in assay [12] were 63% (active) and 17.8% (active), respectively. For the same compound, the result in assay [2], in assay [5], in assay [6], in assay [7], in [8] and in [9] was inactive. Further, the compound was called inactive in assay [10], in assay [11], in [13], in assay [15] and in [16]. The potentiation in assay [3] is 9% (active); in assay [4] it was 7% (active); in assay [14] it was 14.7% (active).
Take `CN1C2C=C(N(CCc3ccccc3)C(=O)c3ccc(Cl)cc3)CC1CC2` (centres undefined): the result in [1], in assay [2], in assay [3], in assay [4], in assay [5] and in [6] was inactive. The result in assay [7], in assay [8], in [9], in assay [11], in assay [12] and in assay [13] was inactive. The result in assay [14], in assay [15] and in assay [16] was inactive. For the same compound, the activation in [10] was 50% (active).
`OCCC1CN(Cc2ccccc2-c2ccco2)CCN1Cc1ccccc1` (centres undefined): the result in [1], in [2], in assay [3], in assay [4], in [5] and in [6] was inactive. Besides, the result in assay [7], in assay [8], in assay [9], in assay [11], in assay [13] and in [14] was inactive. For the same compound, the result in [15] and in assay [16] was inactive. Moreover, the activation in [10] was 63.5% (active); in assay [12] it was 17.2% (active).
Take `CC(C)(C)c1cc(O)c(C(C)(C)C)cc1O`: the activation in assay [1] was 100% (active); in assay [12], 55.9% (active); in assay [15], 47.1% (active). The result in assay [2], in assay [3], in assay [4], in assay [5], in assay [6] and in assay [7] was inactive. Moreover, the result in assay [8], in assay [9], in [10], in assay [11], in assay [13] and in [14] was inactive. The outcome in [16] was inactive.
Regarding `O=C(NCCNC1CCC(c2ccccc2)CC1)c1cccs1` (centres undefined), the activation in [1] was 169% (active); in assay [2] it was 95% (active); in [10], 66% (active); in [12] it was 103% (active). The outcome in assay [3], in assay [4], in assay [5], in assay [6], in [7] and in assay [8] was inactive. Besides, the result in [9], in assay [11], in assay [13], in assay [14], in assay [15] and in [16] was inactive.
Take `CCN1/C(=C\c2ccc3cc(C)ccc3[n+]2CC)Sc2cc(C)c(C)cc21`: the activation in assay [1] was 177% (active); in assay [12], 66.7% (active); in assay [15] it was 152% (active); in assay [16], 1520% (active). For the same compound, the outcome in assay [2], in [3], in [5], in assay [6], in [7] and in [8] was inactive. Further, the result in [9], in [10], in assay [11] and in assay [13] was inactive. For the same compound, the potentiation in [4] was 59% (active); in assay [14], 41.7% (active).
With `CCCCN(CC)CCNC(=O)Cn1cc2c(n1)-c1c(oc(C(=O)N3CCCC3)c1C)CC2`, the activation in assay [1] is 65% (active); in [10], 34% (active); in [12], 18.6% (active). The outcome in assay [2], in [3], in assay [4], in assay [5], in assay [6] and in assay [7] was inactive. The outcome in assay [8], in assay [9], in assay [11], in assay [13], in [14] and in assay [15] was inactive. For the same compound, in assay [16], the result was inactive.
In the case of `Cc1onc(-c2ccccc2)c1C(=O)NNC(=S)NC(=O)c1ccc2c(c1)OCO2`, the activation in assay [1] was 55% (active); in assay [12], 56.5% (active). In addition, the result in [2], in [3], in [4], in [5], in [6] and in assay [7] was inactive. In addition, the result in [8], in assay [9], in assay [10], in [11], in [13] and in [14] was inactive. Moreover, the result in assay [15] and in [16] was inactive.
On to `CC(C)C1CC(CCNCc2ccc3c(c2)OCO3)(c2ccccc2)CCO1` (centres undefined), for which the activation in assay [1] is 96% (active); in [10] it was 64% (active); in assay [12], 5.88% (active). Further, the result in [2], in assay [3], in assay [4], in [5], in assay [6] and in assay [7] was inactive. Also, the result in assay [8], in [9], in [11], in assay [13], in assay [14] and in assay [15] was inactive. The outcome in assay [16] was inactive.
